# From PubChem BioAssay
# Only some compounds are listed: those with a hit (about 5.8% of all), similar ones and a draw of the others.
# KB-V1 MDR tox = qHTS assay for MDR1-selective chemotherapeutics: Primary screen using the drug-selected MDR subline cells KB-V1. Potency, µM (top dose mostly 46.1 µM), actives largely listed as cytotoxic. 400,000 tested, 3.4% active. AID 1347076, 2019. KB-V1 MDR cells viability, CellTiter-Glo, 72 h; further: nearly all actives have a fitted effect of over 60% in size
#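 qHTS viability screen in drug-selected KB-V1 MDR cells: 72 h compound treatment at 37 degrees C, ATP luminescence end point.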
# PINK1 expr mod = A Quantitative High throughput Screen to Identify Chemical Modulators of PINK1 Expression; PINK1 immunofluorescence, high-content cytometry, 24 h; Potency, µM (doses to about 76.6 µM), most hits filed as activators; 410,000 tested, 0.2% active; active means well fitted activation curve with a large enough effect; inconclusive means small, poorly fitted or top-dose-only effect; cell line not stated here; further: nearly all actives have a fitted effect of over 65% in size
#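 Stable cell line, 250 cells/well, 12 h attachment; compounds pinned at 5 concentrations, 24 h; CCCP control. Fixed with nuclear dye, primary antibodies 12 h at 10 degrees C, secondary plus cell stain; laser-scanning cytometer read.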
# MCF10A rerep = A quantitative high throughput screen for small molecules that induce DNA re-replication in MCF 10a normal breast cells | MCF 10A DNA re-replication, Hoechst nuclear intensity, 48 h | Potency, µM (doses to about 46.1 µM), hits mostly activators | 350,000 tested, 2.9% active | AID 624296, 2012; further: nearly all actives have a fitted effect of over 50% in size
# SW480 rerep = A quantitative high throughput screen for small molecules that induce DNA re-replication in SW480 colon adenocarcinoma cells; SW480 DNA re-replication, Hoechst DNA content imaging, 48 h; Potency, µM (top dose mostly 46.1 µM), actives largely listed as activators; 340,000 tested, 1.8% active; AID 624297, 2012; further: nearly all actives have a fitted effect of over 55% in size
#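 SW480 cells exposed to compounds for 48 hr at 37 C, 5% CO2, then Hoechst-stained 40 min. Nuclear DNA content imaged by fluorescence scanning (405 nm excitation, 500-530 nm emission); re-replication scored as increased high-intensity nuclei.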
# 12-LOX inh = Primary qHTS assay for inhibitors of human arachidonate 12S-lipoxygenase (ALOX12): Round 2. Polyunsaturated fatty acid lipoxygenase ALOX12 (Homo sapiens), P18054. purified 12hLO, xylenol orange hydroperoxide absorbance. Potency, µM (doses to about 108 µM), actives largely listed as inhibitors. 580,000 tested, 1.1% active
# Target sequence (P18054 whole entry, looked up): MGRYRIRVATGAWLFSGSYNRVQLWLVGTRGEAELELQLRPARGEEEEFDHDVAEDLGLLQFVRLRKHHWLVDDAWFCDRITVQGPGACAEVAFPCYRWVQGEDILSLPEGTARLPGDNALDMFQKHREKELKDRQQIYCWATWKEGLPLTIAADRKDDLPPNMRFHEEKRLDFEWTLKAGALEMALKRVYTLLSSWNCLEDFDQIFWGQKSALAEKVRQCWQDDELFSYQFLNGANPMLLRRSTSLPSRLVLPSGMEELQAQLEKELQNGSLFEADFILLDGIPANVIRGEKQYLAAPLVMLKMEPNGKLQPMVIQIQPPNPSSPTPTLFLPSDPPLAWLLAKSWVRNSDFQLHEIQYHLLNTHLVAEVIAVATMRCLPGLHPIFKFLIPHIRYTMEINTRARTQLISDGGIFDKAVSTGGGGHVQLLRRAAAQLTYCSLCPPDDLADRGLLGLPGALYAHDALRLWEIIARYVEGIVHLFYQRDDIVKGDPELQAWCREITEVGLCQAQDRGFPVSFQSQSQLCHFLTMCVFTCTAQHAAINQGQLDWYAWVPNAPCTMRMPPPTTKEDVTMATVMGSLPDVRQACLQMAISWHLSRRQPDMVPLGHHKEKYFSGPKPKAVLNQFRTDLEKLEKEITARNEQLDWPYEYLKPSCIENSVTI
#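 Hydroperoxide product was detected by ferrous iron/xylenol orange as the 573 to 405 nm absorbance ratio. Arachidonic acid at 40 uM (final) was turned over for 30 min at room temperature by 150 nM human 12hLO, pH 7.0 Hepes buffer, after 15 min compound preincubation.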
# KB-3-1 tox = qHTS assay for MDR1-selective chemotherapeutics: Primary screen using the parental adenocarcinoma cell KB-3-1. Potency, µM (highest dose often 46.1 µM), hits mostly cytotoxic. 400,000 tested, 1.4% active. KB-3-1 viability, CellTiter-Glo ATP luminescence, 72 h; further: nearly all actives have a fitted effect of over 60% in size
#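 Multi-concentration cytotoxicity screen in KB-3-1 cells grown in DMEM lacking phenol red with 10% FBS. After 72 h at 37 °C with compound, ATP-dependent luminescence was recorded.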
# Hits are given with their value; i = inactive; ? = inconclusive; nt = no result given; [ ] = dose if it differs, or a comment. Unless noted, the call rests on the fitted dose curve; in most records, active means well fitted curve in the direction sought with a large enough effect; inconclusive means small, poorly fitted or top-dose-only effect, or another doubt; inactive means no such curve, though single readings can be large; an effect the other way counts as inactive or inconclusive.
SMILES,KB-V1 MDR tox,PINK1 expr mod,MCF10A rerep,SW480 rerep,12-LOX inh,KB-3-1 tox
CCN1C(=O)c2cccc3c(NS(=O)(=O)c4ccc(NC(C)=O)cc4)ccc1c23,i,i,?,i,i,?
N#Cc1nc(Cc2ccccc2)oc1NCCCn1ccnc1,i,nt,?,16µM,i,i
O=C(Nc1ccc2c(c1)OCCO2)c1cc2cc(Br)ccc2[nH]1,nt,nt,nt,nt,14.1µM,nt
CCN(CC)S(=O)(=O)c1cc(C(=O)OCc2nc3ccccc3nc2C)ccc1C,nt,nt,nt,nt,i,nt
CC(C)Oc1cccc(-c2noc(-c3ccc(S(=O)(=O)NC4CC4)o3)n2)c1,nt,nt,nt,nt,i,nt
Cc1ccc(NC(=O)C2CCN(S(=O)(=O)c3cccs3)CC2)cc1,i,i,i,i[1.84 µM],i,i
CCOC(=O)N1CCC(NC(=O)CCc2c(C)nc3nc(C)nn3c2C)CC1,i,i,i,i,i,i
CN(C)c1ccc(/C=N/NC(N)=S)cc1[N+](=O)[O-],6.51µM,i,i,i,i,14.6µM
CCOC(=O)CN1N=C(/C=C/c2ccc(C(C)C)cc2)CCC1=O,2.31µM,i,i,i,i,7.31µM
c1cnc(-c2noc(CN3CCN(C4C5CC6CC(C5)CC4C6)CC3)n2)cn1 (centres undefined),i,i,i,i,i,i
N#Cc1ccccc1NC(=O)CNc1ccccc1N1CCCCC1,21µM,i,?,i,i,i
CN(CCOc1ccc(Cl)cc1)C(=O)c1cc(-c2ccco2)nc2ccccc12,16µM,i,?,i,?,i
C#CCSc1nccc(-c2nn(-c3ccc(C)cc3)ccc2=O)n1,?,i,?,i,?,i
Cc1ccc(-n2sc3ccccc3c2=O)cc1S(=O)(=O)N1CCCCC1,?,i,16µM,?,0.089µM,?
CCOc1ccccc1NC(=O)c1oc2ccccc2c1NC(=O)C1CC1,nt,i,?,i,i,nt
COc1ccc(CCn2c(Br)nc3c2c(=O)[nH]c(=O)n3C)cc1,4.1µM,i,i,?,i,5.2µM
CCn1cc(C(=O)N2CCC(CNC(C)=O)CC2)c2ccccc21,nt,nt,nt,nt,i,nt
Cc1[nH]c2ccccc2c1/C=C(\C#N)C(=O)NC(C)c1ccccc1 (centres undefined),i,i,i,i,7.1µM,i
CC(=O)Nc1ccc(NC(=S)NC(NC(=O)c2ccc(C)cc2)C(Cl)(Cl)Cl)cc1 (centres undefined),nt,nt,nt,nt,31.6µM,nt
Cc1cc2ccccc2n1CC(=O)Nc1ccc(OCC(N)=O)cc1,nt,nt,nt,nt,i,nt
CCOCCCNC(=O)/C(C#N)=C/c1ccc(Cl)c([N+](=O)[O-])c1,?,i,18µM,i,?,?
CC(=O)Oc1c(-c2ccc(Br)o2)oc2ccccc2c1=O,?,i,?,?,35.5µM,?
O=C(COC(=O)c1ccc(O)cc1)c1ccc(NC(=O)c2ccco2)cc1,nt,nt,nt,nt,i,nt
COc1ccc2nc3ccccc3nc2c1NC(=O)c1ccc(Br)cc1,i,14.1µM,?,i,i,i
COc1ccc(OC)c(NS(=O)(=O)c2ccc(SC)cc2)c1,4.11µM,i,13µM,13µM,i,7.31µM
SMILES,KB-V1 MDR tox,PINK1 expr mod,MCF10A rerep,SW480 rerep,12-LOX inh,KB-3-1 tox
O=C(NCc1cccs1)C1CC(c2ccc(Cl)cc2)=NO1 (centres undefined),?,i,9.2µM,?,i,?
CCNC(=O)CNC(=O)c1cc(-c2ccc(F)cc2)nc2ccccc12,nt,nt,nt,nt,i,nt
Cn1c(=O)c2[nH]c(N3CCN(C(=O)C4CC4)CC3)nc2n(C)c1=O,nt,nt,nt,nt,i,nt
COc1ccc(C(c2sc3ncnn3c2O)N2CCN(c3ccccc3F)CC2)cc1OC (centres undefined),1.6µM,i,i,i,i,2.9µM
N#C/C(=C/c1ccc(Sc2nc3ccccc3[nH]2)o1)c1cccc(Br)c1,18.4µM,17.8µM,?,i,i,?
CCOC(=O)C1=C(C)Nc2sc(C(=O)c3ccc(F)cc3)c(N)c2C1c1ccc(C(=O)OC)cc1 (centres undefined),i,i,2.59µM,16.4µM,i,i
O=C(NCc1cccc(Cl)c1)c1cccc(OC2CCN(C(=O)C3CC3)CC2)c1,?,i,?,i,i,23µM
CCc1ccc(NC(=O)c2cc3ccccn3n2)cc1,?,i,nt,nt,i,15µM
CC1CC(=O)Nc2cc(S(=O)(=O)NCc3ccccn3)ccc2S1 (centres undefined),nt,nt,nt,nt,i,nt
COC(=O)c1cccc(Cn2c(Cl)c(/C=N/Nc3ccccc3C)sc2=O)c1,?,?,26µM,10µM,?,i
Brc1ccccc1/C=N/Nc1ccc2ccccc2n1,i,i,16.4µM,i,i,i
CC(C)C(NC(=O)C1CCCCC1C)C(=O)O (centres undefined),nt,nt,nt,nt,i,nt
COc1cccc(C2=CC(c3ccc(OC)c(OC)c3OC)n3ncnc3N2)c1 (centres undefined),i,i,nt,nt,i,i
CCn1c(CNc2ccc(OC)cc2)nnc1SCC(=O)Nc1ccc(F)cc1,21µM,i,i,i,i,i
CC#CCn1cc2c3c(cccc31)[C@H](CC(C)C)N[C@H](C(=O)NC1CC1)C2,nt,nt,nt,nt,i,nt
CCN(CCO)c1ccc(NC(=S)Nc2cccc(S(=O)(=O)N(C)C)c2)cc1,i,i,i,i,i,i
